# Pf growth 48h: Primary qHTS for delayed death inhibitors of the malarial parasite plastid, 48 hour incubation; P. falciparum luciferase growth in erythrocytes, 48 h; Potency, µM (top dose mostly 28.7 µM), for inactives: at the highest dose activity change, negative = inhibition, most hits filed as inhibitors; AID 504832, 2011; 310,000 tested, 5.9% active; note: % is set by controls: 0 for no effect and ±100 for the full control effect
#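 Luminescence readout; reporter = integrated firefly luciferase in P. falciparum. RBC culture at 2% hematocrit, 0.1% parasitemia final, 37 C/5% CO2; decreased signal taken as growth inhibition.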
# SARS PLpro yeast: qHTS of Yeast-based Assay for SARS-CoV PLP; S. cerevisiae expressing SARS-CoV PLpro, growth rescue; Potency, µM (top dose mostly 32.9 µM), for inactives: top-dose activity, positive = growth rescue, usual class: activators; 330,000 tested, 0.19% active; AID 485353, 2010; calls by dose curve; note: 0% is about no effect; nearly all actives have a fitted effect of over 55% in size
# Pf growth 96h: Primary qHTS for delayed death inhibitors of the malarial parasite plastid, 96 hour incubation | P. falciparum luciferase reporter growth, 96 h | Potency, µM (top dose mostly 28.7 µM), for the others: at the top dose activity change, negative = inhibition, usual class: inhibitors | 320,000 tested, 6.9% active; note: % is set by controls: 0 for no effect and ±100 for the full control effect
#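 96 h incubation, 37 C, 5% CO2, of luciferase-reporter P. falciparum-infected RBCs (2% hematocrit, 0.05% parasitemia final) with test compounds; endpoint luminescence.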
# NS1 inh: qHTS Assay for Inhibitors of Influenza NS1 Protein Function; 270,000 tested, 0.4% active; Potency, µM (series often up to 46.1 µM), without a hit: at the highest dose activity, positive = more growth; AID 2326, 2010; calls by dose curve; note: actives are rising curves; nearly all actives have a fitted effect of over 50% in size
#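 A cell-based growth assay was used: compounds that relieve NS1-induced slow growth of budding yeast raise OD600. Assay medium was yeast nitrogen base with ammonium sulphate and -URA supplement, pH 6.0, with 2% galactose.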
# The depositor's hits bear a star; ? = inconclusive; . = no result given; [ ] = dose if it differs, or a comment. Sampled rows, rich in hits. Any-hit rate of the full collection: about 10%. Unless noted, calls come from the whole dose curve; as a rule, active = well fitted inhibition curve with a large enough effect; inconclusive = small, poorly fitted or top-dose-only effect, or another doubt; inactive = no such curve, though single readings can be large or run the other way. Potency is the fitted concentration of half-maximal effect.
SMILES,Pf growth 48h,SARS PLpro yeast,Pf growth 96h,NS1 inh
Cc1ccc(CSC2=Nc3ccccc3C3=NC(CC(=O)NCc4ccco4)C(=O)N23)cc1 (configuration not stated),1.3µM*,4%,.,13%
O=C1OCCC/C1=C\c1ccc2c(c1)OCO2,-24%,-3%,0%,8%
Cc1ccc(CNC(=O)C2CCN(C(=O)Nc3ccc(C)cc3)CC2)cc1,-13%,18%,5%,21%
O=c1cc(O)c2c(=O)n(Cc3ccccc3)c3ccccc3c2o1,8.3µM*,-4%,?,.
CCCn1nc(C(=O)NNC(=O)c2cc(S(=O)(=O)NC)ccc2Br)c2ccccc2c1=O,3%,5%,-2%,.
CC(C)(C)NC(=O)COc1ccc2oc3c(c2c1)CCCC3,?,-2%,?,-13%
CC(Oc1cccc(Cl)c1)C(=O)Nc1ccc(N2CCOCC2)cc1N1CCOCC1 (configuration not stated),6.6µM*,-23%,?,.
Cc1ccc(C(C(=O)NC2CCCC2)N(C(=O)CCC(=O)Nc2cc(C)on2)c2ccccc2)cc1 (configuration not stated),-13%,-12%,-2%,1%
COc1ccc(Nc2cc(C)c3c(O)cccc3n2)cc1,2.3µM*,-1%,1.7µM*,-43%
CCCCN1C(=O)C(=O)N(CC(=O)Nc2ccccc2C(=O)OCC)C1=O,?,2%,9%,1%
Cc1ccc(S(=O)(=O)c2c(N)n(/N=C/c3ccco3)c3nc4ccccc4nc23)cc1C,2.1µM*,2%,3.3µM*,?
Cc1cccc(S(=O)Cc2ccc(C(=O)N3CCN(C(=O)c4ccco4)CC3)o2)c1 (configuration not stated),-6%,2%,-4%,3%
COc1ccc(C2=CC(c3c(C)nn(-c4ccccc4)c3Cl)n3nnnc3N2)cc1OC (configuration not stated),2.3µM*,-1%,?,16%
Cc1nn(Cc2ccccc2)c(C)c1CNC(=O)CN=C1NS(=O)(=O)c2ccccc21,?,1%,-3%,.
O=C1C(Nc2ccccc2)=C(NS(=O)(=O)c2ccccc2)C(=O)c2ccccc21,10µM*,-3%,4.1µM*,10%
O=C(O)CC/C(=N/NC(=O)CNC(=O)c1ccc2c(c1)OCCO2)c1ccccc1,18%,-3%,2%,10%
Cc1cccc(CCNC(=O)CC2C(=O)NCCN2CC2CCCCC2)n1 (configuration not stated),?,0%,?,1%
COc1cc(C2/C(=C(/O)c3ccc(OCC(C)C)cc3)C(=O)C(=O)N2CCN(C)C)ccc1O (configuration not stated),9%,3%,12µM*,?
COc1ccc(N2CCN(CCCNC(=O)C(=O)c3c(C)n(C)c4ccccc34)CC2)cc1,?,-1%,15µM*,3%
CC(C)(C)N1C(=O)[C@H]2[C@@H](c3ccc(Br)cc3)N3C(=O)N(c4ccccc4)C(=O)[C@@]3(Cc3ccccc3)[C@H]2C1=O,?,2%,?,.
Cc1ccccc1NC(=O)c1ccc([N+](=O)[O-])o1,10µM*,-1%,3.7µM*,-1%
CN1CCCN(C(c2ccccc2)c2ccc(Cl)cc2)CC1 (configuration not stated),13µM*,-12%,6.7µM*,-4%
CC(NC(=O)COC(=O)c1ccccc1O)C1CC2CCC1C2 (configuration not stated),.,-8%,.,.
Cc1cc(=O)[nH]c2nnc(-c3ccc(Cl)cc3)n12,.,-1%,81%,-1%
CC(C)CC(NC(=O)OC(C)(C)C)c1cn([C@@H](Cc2cc3ccccc3[nH]2)C(=O)N2CCN(C(=O)OC(C)(C)C)CC2)nn1 (some centres not stated),?,1%,5.2µM*,2%
SMILES,Pf growth 48h,SARS PLpro yeast,Pf growth 96h,NS1 inh
CC(=O)Nc1ccccc1C(=O)C(=O)Nc1cccc(C(=O)N2CCC3(CC2)OCCO3)c1,8%,4%,1.9µM*,.
CC(=O)c1c[nH]c(C(=O)NCc2cccc(C(F)(F)F)c2)c1,-13%,-1%,0%,7%
O=C(Nc1c2c(nn1-c1ccc(F)cc1)CS(=O)(=O)C2)c1ccc(Br)o1,12µM*,4%,?,0%
CCCCCCn1c(SCC(=O)Nc2cc(C)on2)nc2ccccc2c1=O,?,-2%,6.6µM*,5%
COc1cnc(-c2ccccn2)[nH]c1=O,0%,14%,5.9µM*,.
Cc1ccc(C)c(NC(=O)CSc2nnc(CNC(=O)c3ccco3)n2C)c1,28%,4%,2.1µM*,6%
Cc1cc(C)c(NC(=O)CNC(=O)c2cc([N+](=O)[O-])ccc2N2CCOCC2)c(C)c1,?,-4%,2%,.
COc1ccc(S(=O)(=O)N2CCOCC2)cc1NC(=O)c1ccccc1C,-10%,-3%,-6%,6%
CCC(=O)N1CCN(c2ccc(Cl)cc2NC(=O)c2cccc([N+](=O)[O-])c2)CC1,-6%[5.75 µM],0%,?,.
C/C=C(\C)CN1CCCC(N(C)CCc2ccc(OC)c(OC)c2)C1 (configuration not stated),?,3%,-2%,4%
O=C1CC2(CCCCC2)Oc2ccc(O)cc21,-24%,-12%,4.1µM*,-31%
CSc1ccc(CNC(=O)C2CCC(=O)N(Cc3cccc(F)c3)C2)cc1 (configuration not stated),5%,-2%,?,-10%
Cc1nc(SCC(=O)N(CC(C)C)C2CCS(=O)(=O)C2)c2c(C)c(C)sc2n1 (configuration not stated),?,1%,?,.
N=c1c(C(=O)NCCc2ccccc2)cc2c(=O)n3ccccc3nc2n1Cc1ccco1,2.3µM*,-2%,56%,-12%
O=C(CCCc1ccccc1)Nc1ccnn1C1CCN(Cc2ccc(CO)o2)CC1,-18%,-1%,55%,7%
CC(C)CC1Nc2ncnc(N3CCN(c4ccccn4)CC3)c2N(Cc2ccc(Br)cc2)C1=O (configuration not stated),7.4µM*,3%,8.3µM*,.
CN(C)CCCN(C(=O)c1ccc(C(=O)c2ccccc2)cc1)c1nc2cc3c(cc2s1)OCO3,12µM*,-2%,-20%,-16%
Cc1cccc(CNc2ncnc3[nH]ncc23)c1,.,.,.,-8%
CN(C)[C@H]1C(=O)C(C(=O)NCN2CCCC2)=C(O)[C@]2(O)C(=O)C3=C(O)c4c(O)cccc4[C@](C)(O)[C@H]3C[C@H]12,-16%,.,?,18%
CCNC(=S)N1CCN(C(=O)C(Cc2ccccc2)NC(C)=O)CC1 (configuration not stated),54%,0%,10µM*,.
CCc1cccc2c(C(=O)CCl)c[nH]c12,-8%,13µM*,?,-17%
Cc1cnc(C(=O)N2CCN(S(=O)(=O)c3cccc(Br)c3)CC2)cn1,.,26%,.,.
O=S(=O)(c1ccccc1)c1ncc(C(F)(F)F)cc1Cl,10µM*,-2%,?,.
COc1ccccc1NC(=S)N(Cc1ccco1)Cc1cc2ccc(C)c(C)c2[nH]c1=O,12µM*,13%,150%,?

# Source: PubChem
